In PubChem BioAssay (NCI):
The panel holds about 83,000 compounds, 20% with a hit somewhere; the sample as a whole holds those more often.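 Plates (96-well) were seeded with cells, treated with compound at one concentration, and incubated for 48 hours before percent growth was determined.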 Values without a mark were called inactive. Calls of active or inactive are those of the source. How the source made its calls: active means growth percent below 10; inactive means the rest.

What was measured:
Test in all cases: NCI-60 one-dose screen, 48 h (100 = growth as untreated, 0 = no growth, -100 = all killed)
Conditions in all cases: 10 µM unless noted
SR leukemia = test system: SR leukemia
RPMI-8226 leukemia = test system: RPMI-8226 leukemia
OVCAR-8 ovarian = test system: OVCAR-8 ovarian
OVCAR-5 ovarian = test system: OVCAR-5 ovarian
OVCAR-4 ovarian = test system: OVCAR-4 ovarian
SK-OV-3 ovarian = test system: SK-OV-3 ovarian
IGROV1 ovarian = test system: IGROV1 ovarian
OVCAR-3 ovarian = test system: OVCAR-3 ovarian
HS 578T breast = test system: HS 578T breast
NCI/ADR-RES ovarian = test system: NCI/ADR-RES ovarian
T-47D breast = test system: T-47D breast
BT-549 breast = test system: BT-549 breast
MDA-MB-435 melanoma = test system: MDA-MB-435 melanoma
SW-620 colon = test system: SW-620 colon
MCF7 breast = test system: MCF7 breast
HCT-116 colon = test system: HCT-116 colon
HCC-2998 colon = test system: HCC-2998 colon
KM12 colon = test system: KM12 colon

SMILES | growth (SR leukemia) | growth (RPMI-8226 leukemia) | growth (OVCAR-8 ovarian) | growth (OVCAR-5 ovarian) | growth (OVCAR-4 ovarian) | growth (SK-OV-3 ovarian) | growth (IGROV1 ovarian) | growth (OVCAR-3 ovarian) | growth (HS 578T breast) | growth (NCI/ADR-RES ovarian) | growth (T-47D breast) | growth (BT-549 breast) | growth (MDA-MB-435 melanoma) | growth (SW-620 colon) | growth (MCF7 breast) | growth (HCT-116 colon) | growth (HCC-2998 colon) | growth (KM12 colon)
CN(C)S(=O)(=O)c1cccc(C(=O)Nc2nc(-c3ccc(F)c(F)c3)cs2)c1 | 41% | 63.2% | 48.9% | 86.1% | 37.2% | 108% | 41.6% | 70.8% | 107% | 22.5% | 19.7% | 52.5% | 83.3% | 93.9% | 48.4% | 57.6% | 88.1% | 97.4%
COc1ccc(C2=Nc3c(N)nc(N)nc3NC(c3cccc(Nc4ccnc5cc(C(F)(F)F)ccc45)c3)C2)cc1 (stereo unspecified) | -3.78% (active) | 18.2% | 75.6% | 116% | 68.9% | 84% | 72.1% | 66.4% | 66.3% | 87.6% | 93% | 107% | 10.1% | 50.4% | 37.7% | 37.9% | 72.2% | 40.4%
CCCCNC(=O)Oc1ccc(/C(=C(/C)Cc2ccc(OC)cc2)c2ccc(OCCN(CC)CC)cc2)cc1 | 16.7% | 66.3% | 86.9% | 82% | 80.3% | 97% | 93.7% | 82% | 76.9% | 91.1% | 42.1% | 87.1% | 66.8% | 93.3% | 28.5% | 42.7% | 85.6% | 85.1%
CCCC/C(CC)=N\NS(=O)(=O)c1ccc([N+](=O)[O-])cc1 | 97.5% | 101% | 100% | 94.6% | 100% | 95.9% | 105% | 107% | 103% | 104% | 95.3% | 114% | 107% | 106% | 102% | 99.6% | 107% | 98.6%
CN1CCN(C(=O)c2ccc(NC(=O)c3cc4c(nn3)NCCN4Cc3cc(Cl)ccc3Cl)cc2)CC1 | 0.181% (active) | 65.3% | 91.1% | 56.4% | 72.8% | 88.4% | 81.3% | 89.8% | 76.9% | 95.7% | 97.3% | 60.1% | 61.4% | 50.6% | 46% | 32% | 99.8% | 21.7%
CC1=C([Se]CC(OC(=O)CC[Se]c2ccccc2)C(=O)NC(C)(C)C)C(=O)c2ccccc2C1=O (stereo unspecified) | -27.7% (active) | 14.8% | -82% (active) | -63.1% (active) | -83.6% (active) | -98.3% (active) | -19.2% (active) | -95.9% (active) | -19.1% (active) | -36.3% (active) | -54.5% (active) | -89% (active) | -61.7% (active) | -76.9% (active) | -54.7% (active) | -61.9% (active) | -87.2% (active) | -92.3% (active)
COc1ccc(-c2cc(-c3cccnc3)nc3sc4c(=O)[nH]c(-c5ccc(Cl)cc5)nc4c23)cc1OC | 87.5% | 88.8% | 92.2% | 98.2% | 87.9% | 95.2% | 90.3% | 102% | 92% | 98% | 66.8% | 91.1% | 99.8% | 92.2% | 73.5% | 80.7% | 105% | 99%
COc1ccc(NC(=O)c2sc3nc(C)c(C(=O)/C=C/c4ccccc4)cc3c2N)cc1 | 14.7% | -24.4% (active) | 8.59% (active) | 63.5% | 52.3% | 103% | 17% | 0.065% (active) | 34% | 15.5% | 57.7% | 50% | 15.7% | 2.56% (active) | 14.9% | 12.3% | 25.2% | 18.7%
C#CCOc1ccc2ncnc(Nc3ccc(NC(=O)C=C)cc3)c2c1 | -23% (active) | -29.4% (active) | 0.598% (active) | 12.2% | 35% | 90.6% | -59% (active) | -22.3% (active) | 14.9% | 67% | 4.07% (active) | -28.7% (active) | -18.9% (active) | -45.8% (active) | -10.4% (active) | -79.9% (active) | 82.2% | 8.91% (active)
COc1ccc(/C=C/C(=O)c2cc3c(N)c(C(=O)Nc4cccc5ccccc45)sc3nc2C)cc1 | 44.1% | 33.4% | 81% | 103% | 88.7% | 87.7% | 70.4% | 22% | 47.6% | 58.8% | 66.4% | 87.5% | -18.8% (active) | 24.8% | 13.5% | 86.6% | 94.9% | 74.4%
C/C(Cc1ccc(Cl)cc1)=C(\c1ccc(O)cc1)c1ccc(Cl)cc1 | 80.5% | 72.5% | 104% | 92.5% | 89.3% | 112% | 96.8% | 103% | 99.6% | 100% | 82.1% | 98.1% | 93% | 95.4% | 102% | 71.6% | 91.9% | 88.6%
CCN(CC)CC(O)COc1c(Br)c(Br)c(Br)c2c1OC(C)(C)C2 (stereo unspecified) | 16.7% | 85.5% | 126% | 93.2% | 82.9% | 97.9% | 607% | 14% | -69.4% (active) | 85% | 69.5% | 95.6% | 1.3% (active) | -65.9% (active) | 73.2% | 45.5% | 76% | 53.8%
Fc1cnccc1C1CC(c2ccc(N3CCNCC3)cc2)=NN1 (stereo unspecified) | 90.4% | 92.5% | 95.1% | 111% | 108% | 85% | 68% | 98.8% | 89.2% | 106% | 82.2% | 85.3% | 105% | 93.5% | 73% | 73.8% | 102% | 96.2%
CC(=O)N1N=C(c2ccc(C(F)(F)F)c(F)c2)CC1c1[nH]c(C)c(C(=O)NCC(F)(F)F)c1C (stereo unspecified) | 86.9% | 90.7% | 41.9% | 79.3% | 13.6% | 75.2% | 69.5% | 68.3% | 31.8% | 78.5% | 43.5% | 89.9% | 76.7% | 94.3% | 73.6% | 34% | 72.1% | 60.2%
CCn1cc(C(=O)O)c(=O)c2cc(F)c(N3CCN(CC(=O)Nc4ccc(S(=O)(=O)Nc5nccc(C)n5)cc4)C(C)C3)c(F)c21 (stereo unspecified) | 103% | 109% | 105% | 98.5% | 104% | 113% | 99.7% | 113% | 99.6% | 107% | 98.9% | 132% | 103% | 96.6% | 96.7% | 104% | 115% | 100%
Cc1nc2sc(C(=O)Nc3ccc(Br)cc3)c(N)c2cc1C(O)c1ccccc1 (stereo unspecified) | 14.9% | 55.4% | 75.2% | 92% | 59.3% | 78.3% | 75.1% | 73.9% | 74.1% | 59.7% | 45.6% | 71.1% | 1.03% (active) | 45.8% | 33.8% | 29.9% | 76.5% | 49.2%
C=C(C)[C@@H]1CC[C@]2(C(=O)O)CC[C@]3(C)[C@H](CC[C@@H]4[C@@]5(C)CCC(NC(=O)c6cccc(OC(C)=O)c6OC(C)=O)C(C)(C)[C@@H]5CC[C@]43C)[C@@H]12 (stereo partly specified) | 3.23% (active) | -17.8% (active) | 10.7% | 1.76% (active) | 12.9% | 6.71% (active) | 5.12% (active) | 11.8% | 15.8% | 8.44% (active) | 20.9% | 16.5% | -56.4% (active) | 2.79% (active) | 4.17% (active) | -38.6% (active) | 12% | 12.1%
